Experimental data as given in PubChem BioAssay AID602384 (National Center for Advancing Translational Sciences (NCATS), 2012).
The source made the active and inactive calls. Calls come from the whole dose curve; as a rule, active = well fitted curve in the direction sought with a large enough effect; inactive = no such curve, though single readings can be large or run the other way.

target: Pyruvate kinase PKM (Homo sapiens) (UniProt P14618); assay: qHTS for Activators of Human Muscle Isoform 2 Pyruvate Kinase: Extended Characterization; conditions: purified PKM2, ATP production, Kinase-Glo luminescence
Sequence (P14618 whole entry, looked up, canonical isoform): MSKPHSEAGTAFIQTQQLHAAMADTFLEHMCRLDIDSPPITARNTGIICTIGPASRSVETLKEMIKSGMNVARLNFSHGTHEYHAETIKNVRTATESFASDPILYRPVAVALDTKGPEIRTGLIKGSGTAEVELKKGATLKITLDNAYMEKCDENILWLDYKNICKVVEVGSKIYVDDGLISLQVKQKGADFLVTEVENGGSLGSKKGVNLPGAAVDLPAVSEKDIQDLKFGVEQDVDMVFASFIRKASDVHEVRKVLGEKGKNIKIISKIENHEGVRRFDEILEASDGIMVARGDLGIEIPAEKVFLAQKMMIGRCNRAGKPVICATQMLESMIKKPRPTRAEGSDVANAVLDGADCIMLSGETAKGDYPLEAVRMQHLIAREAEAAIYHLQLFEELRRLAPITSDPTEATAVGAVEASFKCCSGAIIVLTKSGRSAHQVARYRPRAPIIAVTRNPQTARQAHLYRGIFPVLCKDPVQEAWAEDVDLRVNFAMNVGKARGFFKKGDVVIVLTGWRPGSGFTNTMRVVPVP
Description: Human pyruvate kinase muscle 2 (hPK-M2) enzyme was supplied as a highly purified (>95% pure) preparation from Harvard Medical School and assayed for its ability to generate ATP from ADP using phosphoenolpyruvate (PEP) as a substrate. ATP generation was detected in a coupled reaction by luciferase-mediated luminescence, an ATP-dependent process. Pyruvate kinase substrates, PEP and ADP, were present in the assay at Km and approximately 10-fold below Km respectively. The enzyme was assayed at an intermediate level of activity to screen for both inhibitors and activators. NIH Chemical Genomics Center [NCGC] NIH Molecular Libraries Probe Centers Network [MLPCN] MLPCN Grant: MH085679 Assay Submitter (PI): Matthew G. Vander Heiden, Harvard Medical School
Three uL of substrate mix (at r.t.) in assay buffer (50 mM Imidazole pH7.2, 50 mM KCl, 7 mM MgCl2, 0.01% Tween 20, 0.05% BSA) was dispensed into white solid bottom 1,536 well microtiter plates so that the final concentrations of substrates in the assay were 0.1 mM ADP and 0.5 mM PEP. 23 nL of compound were delivered by a pin tool and 1 uL of enzyme mix (final concentration of 0.1 nM) in assay buffer (4 degree Celsius) was added. Plates were incubated at room temperature for 1 hour. Two uL of detection mix (Kinase-Glo, Promega; at 4 degree Celsius protected from light) was added and luminescence read by a ViewLux (Perkin Elmer) at 1 second exposure/plate. Data were normalized to the uninhibited (column 3) and AC100 inhibition (no enzyme in column 2). To monitor activation, the first column contained a titration of the activator, NCGC00031955-03 (16-point 1:2 dilutions in duplicate starting at 57 uM) and the first 16 rows of column 4 contained 57 uM of NCGC00031955-03.

Potency, active:
Cc1cc2c(s1)c1cnn(Cc3c(Cl)ccc(C)c3F)c(=O)c1n2C 1.26 µM
Cc1cc2c(s1)c1cnn(Cc3cc(F)ccc3F)c(=O)c1n2C 1.12 µM
Cc1cc2c(s1)c1cnn(Cc3ccc(F)cc3F)c(=O)c1n2C 0.891 µM
Cc1cc2c(s1)c1cnn(Cc3cc(F)c(F)cc3F)c(=O)c1n2C 1.12 µM
COc1cccc(Cn2ncc3c4sc(S(C)=O)cc4n(C)c3c2=O)c1 (stereo not given) 0.073 µM
